A selection: hits, their analogues and other compounds. The true share with any hit is near 3.4%.
ssDAF12 agonist – activates DAF-12 receptor from parasite S. stercoralis; HEK293 ssDAF-12/GRIP1 lit1-tk-luc reporter, luminescence; % of 3 µM dafachronic acid response; activation, % at 6.8 µM; hit rate 1% among 370,000; AID 652126;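 active = activation above the mean over all tested compounds plus 3 SD, cut at about 0.9% in these data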
hgDAF12 agonist – agonists of H. glycines DAF-12 nuclear receptor | HEK293 GAL4-hgDAF12 UAS-luciferase reporter, agonist luminescence; normalized to butyrate control | activation, % at 6.8 µM | hit rate 1.8% among 370,000 | AID 687014;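 active = activation above a cutoff set at the mean of all screened compounds plus 3 SD, cut at about 10% in these data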
APP 5'UTR act – activates APP 5'UTR luciferase reporter | activation, % at 2 µM | hit rate 1% among 190,000 | SH-SY5Y APP 5'UTR luciferase reporter, luminescence; zero percent = DMSO vehicle wells;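 active = activation above a set limit, based on mean plus 3 SD of controls, cut at about 140% in these data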
hcDAF-12 act – H. contortus DAF-12 activation, primary screen; HEK293 hcDAF-12 lit1-tk-luc reporter, luminescence; 0% DMSO, 100% Δ7-dafachronic acid; activation, % at 6.8 µM; hit rate 1.4% among 370,000; AID 652067;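 active = activation above the mean of all tested compounds plus 3 SD, cut at about 5.5% in these data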
NF-kB neuron act – raises NF-kB expression in human neuronal cells | hit rate 1.6% among 190,000 | fold change at 12.5 µM | NF-kB reporter expression; active compounds read high; in the data active = fold change above about 3.3
LXR ag – LXR-beta agonism as hcDAF-12 counter-screen | 3,400 tested, under 10 active | AID 743027 | HEK293 Gal4-LXR tk-luc reporter, luminescence, 24 h; normalized: DMSO 0%, positive control 100% | shares compounds with hcDAF-12 act | activation, % at 6.8 µM;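 active = mean percent activation of the reporter above a cutoff set as the average over tested compounds plus their standard deviation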
Target sequence (P55055 whole entry, looked up, the tested form may be a part): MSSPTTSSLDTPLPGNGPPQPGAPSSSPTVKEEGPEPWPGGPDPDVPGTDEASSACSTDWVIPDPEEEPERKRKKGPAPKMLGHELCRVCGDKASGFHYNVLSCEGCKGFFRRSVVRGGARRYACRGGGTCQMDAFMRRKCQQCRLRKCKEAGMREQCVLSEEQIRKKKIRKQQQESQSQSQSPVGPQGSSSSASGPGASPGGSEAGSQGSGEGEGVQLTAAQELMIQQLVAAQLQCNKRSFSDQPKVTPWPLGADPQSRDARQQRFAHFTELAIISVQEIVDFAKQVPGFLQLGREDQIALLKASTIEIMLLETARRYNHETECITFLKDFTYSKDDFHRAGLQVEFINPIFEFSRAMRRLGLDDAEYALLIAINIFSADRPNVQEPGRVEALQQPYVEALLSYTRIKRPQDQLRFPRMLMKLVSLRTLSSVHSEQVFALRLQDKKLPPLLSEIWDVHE
hcDAF12 ag – hcDAF-12 agonism, confirmation assay; shares compounds with hcDAF-12 act; HEK293 hcDAF-12 lit1-tk-luc reporter, luminescence; % of Δ7-dafachronic acid response; activation, % at 6.8 µM; hit rate 61% among 3,400; AID 743032;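 active = mean activation across triplicate tests above the threshold derived from the earlier primary screen, cut at about 5.5% in these data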
Of the large screens only hits and unclear results are named; the others gave an inactive call (follow-up assays come after a bar, where shown).

Cc1nc2ccc(NC(=O)CCS(=O)(=O)c3ccccc3)cc2s1	none
O=C(OCc1nc2ccccc2s1)C1CCN(C2=NS(=O)(=O)c3ccccc32)CC1	ssDAF12 agonist 1.4, hcDAF-12 act 9.7 | LXR ag inactive | hcDAF12 ag 9.6
COc1ccc(Br)cc1/C=N/N1C(=O)CSC1=S	hcDAF-12 act 7.1 (no result: APP 5'UTR act, NF-kB neuron act) | LXR ag inactive | hcDAF12 ag inactive
Cc1occc1C(=O)N/N=C/C(Br)=C\c1ccccc1	hgDAF12 agonist 11, hcDAF-12 act 8.8 (no result: APP 5'UTR act, NF-kB neuron act) | LXR ag inactive | hcDAF12 ag inactive
Cc1ccc(-n2nnc(-c3cnc4ccccc4c3)n2)cc1	ssDAF12 agonist 1.6, APP 5'UTR act 194, hcDAF-12 act 9.9, NF-kB neuron act 4.5 | LXR ag inactive | hcDAF12 ag 14
Nc1[nH]c(C(=O)c2ccccc2)c(-c2ccc(Br)cc2)c1C(=O)NCCCN1CCOCC1	none (no result: APP 5'UTR act, NF-kB neuron act)
Cc1sc2ncnc(N/N=C/c3ccccc3O)c2c1C	hcDAF-12 act 7.2 | LXR ag inactive | hcDAF12 ag inactive
Cc1ccc2cc(/C=N/Nc3nc4ccccc4[nH]3)c(Cl)nc2c1	ssDAF12 agonist 0.9, hgDAF12 agonist 11.5, hcDAF-12 act 13.2 | LXR ag inactive | hcDAF12 ag 14.9
COc1ccccc1NC(CC(=O)c1ccccc1)C(=O)OCC(=O)c1ccc(Br)cc1 (configuration not stated)	ssDAF12 agonist 2.1, hgDAF12 agonist 23, hcDAF-12 act 20 | LXR ag inactive | hcDAF12 ag 21
C/C(=N\NC(N)=O)c1ccc(-n2ccnc2)cc1	none
COc1cc(SC)ccc1C(=O)Nc1ccccc1	hcDAF-12 act 7.7, NF-kB neuron act 3.66 | LXR ag inactive | hcDAF12 ag 8.3
N#CCC(=O)Nc1nc(-c2ccc3c(c2)OCCO3)cs1	none
COc1ccc(S(=O)(=O)CCC(=O)N2CCN(c3ccccc3F)CC2)cc1	none
COc1cccc(-c2nnc(SCC(=O)Nc3cccc4ccccc34)n2Cc2ccco2)c1	none (no result: APP 5'UTR act, NF-kB neuron act)
COC(=O)C1CN(Cc2cn(Cc3ccccc3)nn2)CCS(=O)(=O)N1Cc1ccc(F)cc1 (configuration not stated)	none (no result: APP 5'UTR act, NF-kB neuron act)
COc1ccc(/C=N\NC(=O)COc2ccccc2Cl)cc1Cn1nc(C)cc1C	none
CCN(CC)c1ccc(/C=N/NC(=O)c2ccccn2)cc1	hgDAF12 agonist 11, hcDAF-12 act 6.8 (no result: APP 5'UTR act, NF-kB neuron act) | LXR ag inactive | hcDAF12 ag 7.1
N/C(=N\OC(=O)c1ccccc1Cl)c1ccccn1	hcDAF-12 act 7.0 | LXR ag inactive | hcDAF12 ag 11.1
Cc1csc(NC(=O)c2cccnc2Cl)n1	ssDAF12 agonist 1.1, hcDAF-12 act 8.7 (no result: APP 5'UTR act, NF-kB neuron act) | LXR ag inactive | hcDAF12 ag 10.9
Cc1ccc(S(=O)(=O)Nc2c(C(=O)O)[nH]c3ccccc23)c(C)c1	ssDAF12 agonist 1.1, hcDAF-12 act 6.7 (no result: APP 5'UTR act, NF-kB neuron act) | LXR ag inactive | hcDAF12 ag inactive
Cc1cnc(NC(=O)C2COc3ccccc3O2)s1 (configuration not stated)	APP 5'UTR act 144.1, hcDAF-12 act 9.2 | LXR ag inactive | hcDAF12 ag 7.2
COc1cccc(-c2ncn(CCc3ccccc3OC)c2CC(C)C)c1	none (no result: APP 5'UTR act, NF-kB neuron act)
COc1cccc(NC(=O)Nc2ccncc2)c1	hcDAF-12 act 6.8 | LXR ag inactive | hcDAF12 ag inactive
COc1ccc(-n2ncc3c(N4CCCCC4)ncnc32)cc1	none (no result: ssDAF12 agonist, hgDAF12 agonist, hcDAF-12 act)
COc1ccc(C2Nc3ccccc3C(=O)N2Cc2ccco2)cc1COc1c(C)cc(NC(C)=O)cc1C (configuration not stated)	none (no result: APP 5'UTR act, NF-kB neuron act)
Cc1ccccc1C(=O)Nc1ccc2c(c1)OCO2	hgDAF12 agonist 13, APP 5'UTR act 177, hcDAF-12 act 6.8, NF-kB neuron act 4.8 | LXR ag inactive | hcDAF12 ag inactive
COc1cccc(C(=O)n2ccc3ccc(-c4ccc5ccn(Cc6ccccc6)c5c4)cc32)c1	none (no result: APP 5'UTR act, NF-kB neuron act)
Cc1c(/N=C(\[O-])Nc2ccc(Br)cc2)sn[n+]1C	hgDAF12 agonist 11, hcDAF-12 act 7.0 (no result: APP 5'UTR act, NF-kB neuron act) | LXR ag inactive | hcDAF12 ag 7.5
